An excerpt weighted towards active compounds, which were near 4% of everything screened.
HIF-2a block: HIF-2a inhibition. 786-0 RCC cells HIF-2a reporter, luciferase luminescence, overnight. inhibition, % at 18.8 µM. 360,000 compounds, 0.72% hits;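 active = inhibition of the luminescence signal of 40% or more relative to plate controls, in a single-dose primary screen at 18.75 µM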
Peg3 promoter: reduces Peg3 promoter-driven luciferase expression in HeLa. 360,000 compounds, 1.7% hits. HeLa PEG-Prom luciferase reporter, luminescence, overnight. inhibition, % at 20 µM. AID 588405;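 active = inhibition of at least 50% at 20 µM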
CF NFkB block: inhibitors of cystic fibrosis induced NF-kB; KKLEB NF-kB-GFP reporter, PAF-induced, GFP fluorescence overnight; inhibition, % at 5 µM; 360,000 compounds, 0.86% hits;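 active = at least 50% inhibition at 5 µM, scaled per plate between neutral and stimulator controls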;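 note: PAF is a Pseudomonas aeruginosa culture filtrate used as stimulus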
TROY NFkB inh: blocks TROY-dependent signaling in reporter cells; AID 1347056; Q293 LMP1-TROYcd NF-kB luciferase reporter, 4 h; inhibition, % at 10 µM; 360,000 compounds, 0.98% hits;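 active = compounds whose plate-normalised and pattern-corrected inhibition of the luciferase reporter signal at the single screening dose is 50% or more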
TWEAK-Fn14 inh: blocks TWEAK-Fn14 interaction in a reporter cell assay. TWEAK-stimulated Fn14 reporter cells, luciferase luminescence, 8 h. inhibition, % at 10 µM. 360,000 compounds, 2% hits; in the data active = inhibition above about 50%
KKLEB tox: counter-screen for CF NF-kB inhibitors: cytotoxicity; KKLEB CF airway cells viability, ATPlite luminescence, overnight; active compounds read low; cells stimulated with P. aeruginosa culture filtrate; activity change (cytotoxicity), % at 5 µM; 360,000 compounds, 0.36% hits;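 active = corrected activity change at or below -50% at 5 µM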
Hits are given with their value; 0 = inactive; - = no result given; ! = repeats disagree.

SMILES	HIF-2a block	Peg3 promoter	CF NFkB block	TROY NFkB inh	TWEAK-Fn14 inh	KKLEB tox
COc1ccc(Nc2cc(C)c3cc([N+](=O)[O-])ccc3n2)cc1	0	0	0	0	51	0
COc1ccccc1CNN	0	0	0	0	0	0
COC(=O)c1ccc2c(=O)n(CCCCCC(=O)N3CCN(c4ccc(F)cc4)CC3)c(=O)[nH]c2c1	0	90	0	60	56	0
CC(C)CCN1C(=O)c2ccc(C(=O)Nc3ccc(Br)cc3C(=O)O)cc2C1=O	0	0	0	58	0	0
COC(=O)c1cc(OC)c(OC)cc1NC(=S)NC(=O)c1ccco1	0	0	0	0	74	0
Cn1c(=NC(=O)c2ccccc2[N+](=O)[O-])sc2cc(S(C)(=O)=O)ccc21	0	0	0	0	51	0
COc1ccc(N(Cc2cc3ccccc3[nH]c2=O)S(=O)(=O)c2ccc(OC)cc2)cc1	0	0	0	0	0	0
CCCCn1c(N)c(S(=O)(=O)c2ccc(C)cc2)c2nc3ccccc3nc21	0	0	0	65	52	0
CCOC(=O)C/C(C)=N/NC(=O)Nc1ccccc1	0	0	0	0	0	0
CCOC(=O)c1ccc(NC(=O)NCCc2cnc[nH]2)cc1	0	0	0	0	60	0
CCc1ccccc1NC(=O)N1CCC(NC(=O)C(Cc2ccc(OC)c(OC)c2)NC(C)=O)CC1 (centres undefined)	0	0	0	0	0	0
COC(=O)C1=C(C(=O)OC)[C@@H]2N(C)c3ccccc3[C@@]23C[C@@H](C(=O)OC)N(C(=O)c2ccc(Br)cc2)C3=N1	0	82	0	0	0	0
CN1CCN(c2ccc([N+](=O)[O-])cc2NC(=O)c2ccccc2)CC1	0	0	0	0	0	0
COc1ccc2c(c1)c(=O)oc1c(C)c(OCc3cc(C(=O)O)oc3C)ccc12	0	0	0	0	79	0
CCN1C(=O)Nc2cccc3cccc1c23	0	0	0	0	0	0
O=C(c1cccc(-c2ccc(O)cc2)c1)N1CCOCC1	0	0	0	0	0	0
O=S(=O)(Nc1ccc2c(c1)OCCO2)c1cccc2nsnc12	0	0	0	84	95	0
O=C(Oc1c(CN2CCOCC2)cc(Cl)c2cccnc12)c1cccs1	0	0	0	0	0	0
CC1(C)CC(NC(=O)N2c3ccccc3Sc3ccccc32)CC(C)(C)N1	0	0	0	0	0	0
Cc1ccnc(NC(=O)c2cc(-n3cnnc3)ccc2Cl)c1	0	0	0	0	0	0
CC(C)(C)OC(=O)NCc1ccc(CNC(=O)c2[nH]cnc2C(=O)N[C@@H](Cc2ccccc2)C(=O)OC(C)(C)C)cc1	0	0	0	0	0	0
COc1ccc(/C=C2\CC/C(=C\c3ccc(OC)c(OC)c3)C2=O)cc1OC	0	0	0	0	56	0
Clc1ccc(-c2cccs2)nn1	0	0	0	0	0	0
Cc1ccccc1C1CCCN(C(=O)c2cc(COc3c(F)cccc3F)on2)C1 (centres undefined)	0	0	0	0	85	0
C=CC[C@H]1C=C[C@@H](C(C(=O)OC)C(=O)OC)CN1C(C)=O	0	0	0	0	0	0
SMILES	HIF-2a block	Peg3 promoter	CF NFkB block	TROY NFkB inh	TWEAK-Fn14 inh	KKLEB tox
COc1ccc(N2CCN(CCC(=O)c3ccc4ccccc4c3)CC2)cc1	0	103.8	0	0	0	0
COc1ccc(C(=O)N/N=C/c2cccc3cccnc23)cc1	0	0	0	-	105	0
Cc1cc(C)cc(N=Cc2ccc([N+](=O)[O-])s2)c1	0	51	0	0	0	0
CCOc1ccc(NC(=O)CN(C)C(=O)CN2C(=O)NC3(CCCC3)C2=O)cc1OCC	0	0	0	0	0	0
Nn1c(Cc2ccccc2)nc2cc(Cl)ccc2c1=O	0	0	0	0	0	0
CCOc1ccc(N(CC(=O)NCc2cccs2)S(=O)(=O)c2c(C)noc2C)cc1	0	0	0	0	0	0
NC(=O)C1Cc2ccccc2CN1C(=O)c1cc(C2CC2)nn1-c1ccccc1 (centres undefined)	0	0	0	0	0	0
Cc1nnc(NC(=O)c2nn(CC(C)C)c(=O)c3ccccc23)s1	0	0	0	0	0	0
Cc1ncc([N+](=O)[O-])n1CCOC(=O)C12CC3CC(CC(C3)C1)C2	0	0	0	0	0	0
CCN1CCN(c2ccc(S(=O)(=O)N3CCCCC3)cc2NC(=O)/C=C/c2cccc(OC)c2OC)CC1	0	68	0	0	0	0
COc1ccccc1OCC(=O)NNC(=O)c1ccoc1C	0	0	0	0	0	0
Cc1nnc2ccc(-c3ccc(NC(=O)c4cccnc4Cl)cc3)nn12	0	0	0	0	0	0
O=c1c(Cc2ccc(Cl)cc2Cl)c(O)ccn1Cc1ccc(Cl)cc1	0	0	0	51	0	0
Cc1ccc(C(=O)CCC(=O)Nc2ncccc2O)cc1	0	0	0	0	0	0
COc1ccc(/C=C2/N=C3CCCCCN3C2=O)cc1OC	0	0	0	0	0	0
O=c1c2ccc([N+](=O)[O-])cc2ncn1CCOc1ccc(Cl)cc1	0	0	0	0	0	0
COc1ccc(-c2ccc(SCC(=O)c3ccccc3)nn2)cc1OC	0	0	0	0	0	0
COc1cc(/C=C2/C(=N)N3OC(C)=CC3=NC2=O)ccc1OC(=O)c1ccco1	0	0	0	0	0	0
CSCC[C@H](NC(=O)[C@@H]1Cc2ccccc2CN1)C(=O)Nc1cccc(C)c1	0	0	0	0	0	0
O=C(CCc1ccccc1O)N/N=C/c1ccc(Sc2cccc3cccnc23)o1	0	0	0	0	108.8	0
N#Cc1c(-c2ccccc2F)cc(-c2cccnc2)nc1N	0	0	0	0	0	0
COc1ccc(N(CC(=O)N2CCN(Cc3ccccc3)CC2)S(C)(=O)=O)cc1OC	0	0	0	0	0	0
COc1ccc(-c2nn(CCC(=O)O)cc2/C=C/C(=O)O)cc1[N+](=O)[O-]	0	0	0	64.8	0	0
COc1cc(C(=O)N2C[C@H]3CC[C@H]2C3)ccc1OC1CCN(C(C)=O)CC1	0	0	0	0	0	0
COc1cc2nc(NCC3CCCO3)n3nc(-c4cccnc4)nc3c2cc1OC (centres undefined)	0	55	0	0	0	0
CCOc1ccccc1N(C(=O)c1snc(C(N)=O)c1N)C(C(=O)NCc1ccccc1)c1ccc(O)cc1 (centres undefined)	0	0	0	0	86	0
CCC1Oc2ccc(C)cc2N(CC(=O)N(Cc2cccnc2)Cc2cccc(F)c2)C1=O (centres undefined)	0	0	0	0	0	0
COc1ccc(/C=C(\NC(=O)c2ccc(OC)c(OC)c2)C(=O)N2CCN(C)CC2)cc1	0	0	0	0	0	0
COc1ccc(OC)c(NC(=O)Nc2nc(C(N)CCc3ccccc3)cs2)c1 (centres undefined)	0	100.2	0	0	0	0
